Measurements taken from PubChem BioAssay (EPA / NIEHS).
Calls of active or inactive are those of the source. The calls were made as follows: active = hit-call score of the fitted dose curve at least 0.9, where 1 is the maximum; inactive = score below 0.9.

Read-out: Cytochrome P450 2C19 (Homo sapiens) (UniProt P33261)
Experiment: LTEA_HepaRG_CYP2C19: Life Technologies and Expression Analysis (LTEA) Assay for CYP2C19 using HepaRG (AID 2283482)
Conditions: mRNA level, 48 h; actives raise or lower the signal
Method in brief: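 Human HepaRG liver cells received test chemicals for 48 h (highest 100 uM, half-log dilutions in 0.5% DMSO). CYP2C19 mRNA induction or loss is read by multiplexed qRT-PCR and fitted in both directions versus vehicle.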

Cytochrome P450 2C19 (Homo sapiens), sequence (P33261 whole entry, looked up): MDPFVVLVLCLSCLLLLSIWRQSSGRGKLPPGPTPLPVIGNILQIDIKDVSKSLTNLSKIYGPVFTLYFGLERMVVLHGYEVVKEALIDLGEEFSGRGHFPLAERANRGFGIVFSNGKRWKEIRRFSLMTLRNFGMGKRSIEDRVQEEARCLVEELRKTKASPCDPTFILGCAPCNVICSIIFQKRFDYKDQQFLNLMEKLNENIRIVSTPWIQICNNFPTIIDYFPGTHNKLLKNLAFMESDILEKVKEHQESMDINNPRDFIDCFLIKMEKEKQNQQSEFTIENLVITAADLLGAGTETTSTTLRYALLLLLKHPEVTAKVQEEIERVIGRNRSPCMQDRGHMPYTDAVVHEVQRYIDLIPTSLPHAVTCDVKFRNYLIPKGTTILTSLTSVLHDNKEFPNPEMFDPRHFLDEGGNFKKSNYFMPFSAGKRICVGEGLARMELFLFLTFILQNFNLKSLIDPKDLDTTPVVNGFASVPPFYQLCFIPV

outcome, inactive:
CC(=O)OCC(COC(C)=O)OC(C)=O
CCCC(=O)O
CCCCC(CC)CO (stereo not given)
CC1(C)C(=O)NC(=O)N1CO
O=C(O)CC(O)(CC(=O)O)C(=O)O
CCCCCCC(CCCCCCCCCCC(=O)OCC(COC(C)=O)OC(C)=O)OC(C)=O (stereo not given)
NC1CCCCC1
C=CCCCCCCCCCCCC
CC(C)OC(=O)C(C)(C)Oc1ccc(C(=O)c2ccc(Cl)cc2)cc1
O=C(Oc1ccccc1)c1cccc(C(=O)Oc2ccccc2)c1
CC(=O)OC1CC(C)OC(C)O1 (stereo not given)
O=C(O)c1cccnc1
NCCOCCOCCN
O=C1O[C@H]([C@H](O)CO)C(O)=C1O
CCN(CC)CCOc1ccc(C(=C(Cl)c2ccccc2)c2ccccc2)cc1
C/C=C/c1ccc(OC)cc1
O=C(O)c1[nH]n(-c2ccc(S(=O)(=O)O)cc2)c(=O)c1N=Nc1ccc(S(=O)(=O)O)cc1
Oc1ccc(O)cc1
CC(C)c1cccc(C(C)C)c1
NC=O
Cc1cn([C@H]2C=C[C@@H](CO)O2)c(=O)[nH]c1=O

AC50, active:
Cc1cc(Cc2ccc(N)c(C)c2)ccc1N 11.5 µM
CC(C)(O)c1ccc(CNC(=O)c2cccnc2Oc2ccc(F)cc2)cc1 8.99 µM
CN(C)C(=O)NC1(c2ccccc2)CCN(CCC[C@]2(c3ccc(Cl)c(Cl)c3)CCCN(C(=O)c3ccccc3)C2)CC1 23.6 µM
O=C1OC(c2ccc(O)cc2)(c2ccc(O)cc2)c2ccccc21 76.9 µM
CCCCC(CC)COP(=O)(OCC(CC)CCCC)OCC(CC)CCCC (stereo not given) 7.79 µM
CC(=O)CC(c1ccccc1)c1c(O)c2ccccc2oc1=O (stereo not given) 5.47 µM

Read-out: CYP2C8 (gene 1558)
Experiment: LTEA_HepaRG_CYP2C8: Life Technologies and Expression Analysis (LTEA) Assay for CYP2C8 using HepaRG (AID 2283483)
Conditions: mRNA level, 48 h; actives raise or lower the signal
Method in brief: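 CYP2C8 expression measured by TaqMan qRT-PCR and normalized to three housekeeping genes. HepaRG cultures were treated for 48 h with an eight-point half-log series topping at 100 uM, vehicle 0.5% DMSO, duplicates; fitted both directions against DMSO.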

outcome, inactive:
CC(=O)OCC(COC(C)=O)OC(C)=O
CCCC(=O)O
Cc1cc(Cc2ccc(N)c(C)c2)ccc1N
CCCCC(CC)CO (stereo not given)
CC1(C)C(=O)NC(=O)N1CO
O=C(O)CC(O)(CC(=O)O)C(=O)O
CCCCCCC(CCCCCCCCCCC(=O)OCC(COC(C)=O)OC(C)=O)OC(C)=O (stereo not given)
NC1CCCCC1
CC(C)(O)c1ccc(CNC(=O)c2cccnc2Oc2ccc(F)cc2)cc1
C=CCCCCCCCCCCCC
CC(C)OC(=O)C(C)(C)Oc1ccc(C(=O)c2ccc(Cl)cc2)cc1
O=C(Oc1ccccc1)c1cccc(C(=O)Oc2ccccc2)c1
CN(C)C(=O)NC1(c2ccccc2)CCN(CCC[C@]2(c3ccc(Cl)c(Cl)c3)CCCN(C(=O)c3ccccc3)C2)CC1
CC(=O)OC1CC(C)OC(C)O1 (stereo not given)
O=C(O)c1cccnc1
NCCOCCOCCN
O=C1O[C@H]([C@H](O)CO)C(O)=C1O
CCN(CC)CCOc1ccc(C(=C(Cl)c2ccccc2)c2ccccc2)cc1
CCCCC(CC)COP(=O)(OCC(CC)CCCC)OCC(CC)CCCC (stereo not given)
CC(=O)CC(c1ccccc1)c1c(O)c2ccccc2oc1=O (stereo not given)
C/C=C/c1ccc(OC)cc1
O=C(O)c1[nH]n(-c2ccc(S(=O)(=O)O)cc2)c(=O)c1N=Nc1ccc(S(=O)(=O)O)cc1
Oc1ccc(O)cc1
CC(C)c1cccc(C(C)C)c1
NC=O
Cc1cn([C@H]2C=C[C@@H](CO)O2)c(=O)[nH]c1=O

AC50, active:
O=C1OC(c2ccc(O)cc2)(c2ccc(O)cc2)c2ccccc21 78.7 µM
CCc1nc(N)nc(N)c1-c1ccc(Cl)cc1 79.6 µM
